HIV RNase H inh-1 = HIV-1 RT RNase H inhibitors, primary screen, biochemical, fluorescence; Gag-Pol polyprotein (Human immunodeficiency virus type 1 group M subtype B (isolate …; RT-RNase H RNA/DNA duplex cleavage; inhibition, % at 10 µM; 65,000 compounds, 1.9% hits; in the data active = inhibition above about 50%
HIV RNase H inh-2 = HIV-1 RT RNase H inhibitors, retest, confirmation, biochemical; AID 651, 2007; shares compounds with HIV RNase H inh-1; 1,000 compounds, 39% hits; inhibition, % at 10 µM; Recombinant RT RNase H, fluorescent RNA/DNA duplex cleavage; in the data active = inhibition above about 48%
* hit, by the source's call. This is one part of a sample in which hits are shown more often than they occur.

What do the screens show for `CN(C)c1ccc(NC(=O)Cn2ncn3c(cc4ccccc43)c2=O)cc1`?
HIV RNase H inh-1: 21

Results for O=C(Nc1nnc(CC(=O)N2CCCC2)s1)c1cnccn1 ?
HIV RNase H inh-1: -3

Results for Cc1csc(SCCn2c(N3CCN(c4ccccc4)CC3)nc3c2c(=O)[nH]c(=O)n3C)n1 ?
HIV RNase H inh-1: -5

What do the screens show for `COc1ccccc1NC(=O)c1cc2ccccc2o/c1=N\O`?
HIV RNase H inh-1: 89*; HIV RNase H inh-2: -4

How did COc1ccc(NC(=O)C23CCC(C)(C(=O)C2)C3(C)C)cc1 (configuration not stated) do in these assays?
HIV RNase H inh-1: -2

How did Cn1c(=O)c(C(=O)Nc2cccnc2)c(O)c2ccccc21 do in these assays?
HIV RNase H inh-1: -13

Results for CC1(C)CC(=O)C2=C(C1)OC(N)=C(C#N)C2C#Cc1ccccc1 (configuration not stated) ?
HIV RNase H inh-1: 60*; HIV RNase H inh-2: 5

Results for CSc1nc(N(CCO)CCO)c2sc3nc(-c4ccco4)c4c(c3c2n1)CCC4 ?
HIV RNase H inh-1: 56*; HIV RNase H inh-2: 16

What do the screens show for `O=C(N1CCOCC1)N1CCC(n2nnc3cc(F)ccc32)CC1`?
HIV RNase H inh-1: 84*; HIV RNase H inh-2: 34

What do the screens show for `c1ccc(OCc2nn3c(-c4ccncc4)nnc3s2)cc1`?
HIV RNase H inh-1: -19

What do the screens show for `CC[N+](CC)(CC)C/C(N)=N/O`?
HIV RNase H inh-1: -10

What do the screens show for `Cc1cc2c3nonc3ccc2n1-c1ccccc1`?
HIV RNase H inh-1: -78

What do the screens show for `O=C1c2oc3ccccc3c(=O)c2C(c2ccc(Br)cc2)N1c1ncccn1` (configuration not stated)?
HIV RNase H inh-1: 4

How did CC(=O)c1cccc(NC(=O)NCCS(C)=O)c1 (configuration not stated) do in these assays?
HIV RNase H inh-1: -10

Results for CCCn1nc(NC(=O)CC(C)C)c2cc3ccccc3nc21 ?
HIV RNase H inh-1: 10

What do the screens show for `C=CCNC(=O)c1ccc2c(c1)nnn2C`?
HIV RNase H inh-1: -5

How did N#Cc1nc(-c2cccs2)oc1NCc1ccc2c(c1)OCO2 do in these assays?
HIV RNase H inh-1: -21

What do the screens show for `Cn1c(=O)c2c(SCc3ccccn3)nc(-c3ccccc3)nc2n(C)c1=O`?
HIV RNase H inh-1: -10

Results for c1cn(CC2(Cn3ccnc3)COC2)cn1 ?
HIV RNase H inh-1: -8

Results for Cc1nc(SCc2ccccc2)c(C(F)(F)F)c(=O)[nH]1 ?
HIV RNase H inh-1: -31

What do the screens show for `CC1CC(=O)C=C(O)C1C(=O)OC(C)(C)C` (configuration not stated)?
HIV RNase H inh-1: -2

How did CCOc1cc(NC(=O)c2ccccn2)c(OCC)cc1NC(=O)CC(C)C do in these assays?
HIV RNase H inh-1: -8

What do the screens show for `O=C(NCCOc1ccccc1)c1cc2ccccc2o1`?
HIV RNase H inh-1: -18

How did C1=CC2c3ccccc3NC(c3ccncc3)C2C1 (configuration not stated) do in these assays?
HIV RNase H inh-1: 3

What do the screens show for `CN1CCc2nc(SCC(=O)Nc3ccc(F)cc3)c(C#N)cc2C1`?
HIV RNase H inh-1: 11

Results for O=C(CSc1nc2ccccc2c(=O)n1-c1ccc(Cl)cc1)c1ccco1 ?
HIV RNase H inh-1: 27

Results for Cc1n[nH]c(C)c1S(=O)(=O)N1CCN(C(=O)c2ccco2)CC1 ?
HIV RNase H inh-1: 11

What do the screens show for `COc1ccc(C)c2sc(N3CCCC3)nc12`?
HIV RNase H inh-1: -17

Results for O=C(O)c1cccnc1SC1CC(=O)N(c2cccc(C(F)(F)F)c2)C1=O (configuration not stated) ?
HIV RNase H inh-1: 14

Results for COc1ccc(C2SCC(=O)Nc3c2c(=O)[nH]n3C2CCCCCC2)cc1OC (configuration not stated) ?
HIV RNase H inh-1: 0

Results for CN1CCc2c(sc3c2C(=O)NC(c2cccc(OC(=O)c4cccs4)c2)N3)C1 (configuration not stated) ?
HIV RNase H inh-1: -33

What do the screens show for `c1ccc2c(c1)nnn2Cc1nnc2sc(-c3ccncc3)nn12`?
HIV RNase H inh-1: 75*; HIV RNase H inh-2: 70*

Results for CC(=O)c1cnc(Nc2nc(C)c3cccc(C)c3n2)nc1C ?
HIV RNase H inh-1: -5

Results for O=C(c1ccc(F)cc1)C1CCN(C(=O)c2ccncc2)CC1 ?
HIV RNase H inh-1: 88*; HIV RNase H inh-2: 42

What do the screens show for `CCOC(=O)N1CCN(C(=O)CN(c2ccc(OCc3ccccc3)cc2)S(C)(=O)=O)CC1`?
HIV RNase H inh-1: 3

What do the screens show for `CN(C(=O)c1coc(=O)c2ccccc12)c1ccc(F)cc1`?
HIV RNase H inh-1: 72*; HIV RNase H inh-2: 33

How did COc1ccc(S(=O)(=O)NCC(=O)N(CC(=O)NCC2CCCO2)c2c(C)cccc2C)cc1 (configuration not stated) do in these assays?
HIV RNase H inh-1: 1

How did CCCc1nnc2n1N=C(c1ccc(OC)c(OC)c1)CS2 do in these assays?
HIV RNase H inh-1: -17

What do the screens show for `Cc1cc2nncn2c(Cc2ccccc2)n1`?
HIV RNase H inh-1: -15

What do the screens show for `COc1ccc(N2CCN(C(=O)CSc3nnc(COc4cccc5cccnc45)o3)CC2)cc1`?
HIV RNase H inh-1: -16

Results for COc1cc(/C=N/n2c(C)nnc2C)cc(OC)c1OC ?
HIV RNase H inh-1: -13

Results for CC(C)c1nnc(NC(=O)CCC(=O)NCc2ccc3c(c2)OCO3)s1 ?
HIV RNase H inh-1: 2

Results for COc1ccc(-c2[nH]ncc2-c2cnn(-c3ccccc3)c2)c(O)c1 ?
HIV RNase H inh-1: 0

How did O=C(Nc1ccc(S(=O)(=O)N2CCOCC2)cc1)c1ccc(Br)o1 do in these assays?
HIV RNase H inh-1: 2

How did O=C(Nc1ccc(N2CCCCC2)c(C(=O)O)c1)c1ccco1 do in these assays?
HIV RNase H inh-1: -15

What do the screens show for `CCCn1nnnc1SCC(=O)c1ccc2c(c1)OCCO2`?
HIV RNase H inh-1: -4

What do the screens show for `O=C1NC(c2cccs2)Nc2sc3c(c21)CCCC3` (configuration not stated)?
HIV RNase H inh-1: 94*; HIV RNase H inh-2: 34

Results for COc1cc(N=c2ssnc2Cl)cc(OC)c1OC ?
HIV RNase H inh-1: 91*; HIV RNase H inh-2: 76*

What do the screens show for `COCCn1c(SC(C)C(=O)Nc2ccc3c(c2)OCCO3)nc2ccccc2c1=O` (configuration not stated)?
HIV RNase H inh-1: 1

How did COc1ccccc1N(O)C1CC(=O)N(c2ccc(F)cc2)C1=O (configuration not stated) do in these assays?
HIV RNase H inh-1: 63*; HIV RNase H inh-2: 20

How did Cc1ccc(S(=O)(=O)Nc2nonc2C)cc1 do in these assays?
HIV RNase H inh-1: -1

How did CCOC(=O)N1CCN(C(=O)C2CCC(C(=O)N3CCN(C(=O)OCC)CC3)CC2)CC1 (configuration not stated) do in these assays?
HIV RNase H inh-1: 3

What do the screens show for `CN1C(=O)c2oc3ccccc3c(=O)c2C1c1ccccn1` (configuration not stated)?
HIV RNase H inh-1: -6

What do the screens show for `Cc1cc(C(=O)Nc2ccccc2C#N)n(-c2ccccc2)n1`?
HIV RNase H inh-1: -11

What do the screens show for `CCn1ccnc1C(O)c1cccc(OC)c1OC` (configuration not stated)?
HIV RNase H inh-1: -15

What do the screens show for `CCCCCCC(=O)c1c(C)[nH]c(C(=O)OCC)c1C`?
HIV RNase H inh-1: -62

What do the screens show for `Cc1cc2n(n1)C(c1ccsc1)Nc1ccccc1-2` (configuration not stated)?
HIV RNase H inh-1: -8

Screening results from PubChem.
